This is a sample that favours compounds with a hit; in the whole collection about 19% have one here.
TDP1 cell noCPT: qHTS for Inhibitors of human tyrosyl-DNA phosphodiesterase 1 (TDP1): qHTS in cells in absence of CPT | AID 686978, 2013 | Potency, µM (highest dose often 46.2 µM), usual class: inhibitors | 420,000 compounds, 15% hits | DT40 Tdp1-/- hTDP1 cells, no CPT, ATP luminescence, 48 h; further: nearly all actives have a fitted effect of over 55% in size
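No-CPT arm: Tdp1-/-;hTDP1 DT40 cells (400/well) plus compounds, incubated ≥48 hr at 37 °C. Readout CellTiter-Glo luminescence.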
KB-V1 cytotox: KB-V1 MDR subline cytotoxicity; KB-V1 MDR cells viability, CellTiter-Glo, 72 h; Potency, µM (series often up to 46.1 µM), actives largely listed as cytotoxic; 400,000 compounds, 3.4% hits; AID 1347076; further: nearly all actives have a fitted effect of over 60% in size
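Cytotoxicity toward P-gp-expressing KB-V1 cells was determined as loss of CellTiter-Glo luminescence after 72 h at 37 degrees C. Compounds were tested in quantitative HTS format across a concentration range, with curves fitted to normalized data.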
HT1080 IDH1KD tx: toxicity to HT-1080 IDH1 knockdown cells (counter line); HT-1080 IDH1 knockdown viability, ATP luminescence, 48 h; Potency, µM (highest dose often 46.1 µM), actives largely listed as cytotoxic; 360,000 compounds, 2% hits; AID 686971
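Using the IDH1-knockdown HT-1080 line run in the same batch and compound series as the NT line, viability after 48 h at 37 °C was determined by CellTiter-Glo luminescence and expressed as % activity.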
KB-3-1 tox: KB-3-1 parental cell cytotoxicity. KB-3-1 viability, CellTiter-Glo ATP luminescence, 72 h. Potency, µM (top dose mostly 46.1 µM), actives largely listed as cytotoxic. 400,000 compounds, 1.4% hits. AID 1347075; further: nearly all actives have a fitted effect of over 60% in size
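KB-3-1 parental drug-naive adenocarcinoma cells in DMEM/10% FBS, incubated 72 h at 37 C with pin-transferred compounds across a concentration series. Viability by CellTiter-Glo luminescence; concentration-response curves fitted after normalization.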
TDP1 cell CPT: growth inhibition of DT40 Tdp1-/-;hTDP1 cells with camptothecin (screen for TDP1 inhibitors); chicken DT40 Tdp1-/-;hTDP1 cells + 20 nM CPT, ATP luminescence, 48 h; Potency, µM (series often up to 46.2 µM), usual class: inhibitors; 420,000 compounds, 12% hits; further: nearly all actives have a fitted effect of over 55% in size
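Chicken DT40 Tdp1-/- cells stably complemented with human TDP1 were seeded at 400 cells/well in medium containing 20 nM camptothecin, exposed to pin-transferred compounds, and grown at 37 °C for at least 48 hr. Viability was read as ATP luminescence.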
HT1080-NT tox: kills 2HG-producing HT-1080-NT fibrosarcoma cells; HT-1080-NT fibrosarcoma viability, CellTiter-Glo ATP luminescence, 48 h; Potency, µM (series often up to 46.1 µM), most hits filed as cytotoxic; 360,000 compounds, 1.6% hits;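 further: NT is the 2HG producing partner of a matched IDH1 knockdown line; nearly all actives have a fitted effect of over 55% in size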
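Luminescent CellTiter-Glo readout after 48 hours of compound exposure at 37 degrees C defined viability of HT-1080-NT cells. Activity was normalized to DMSO wells and cell-free media wells; concentration-response curves were fitted and assigned curve classes.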
A number is an active result; - = inactive; ? = inconclusive; . = no result given; [ ] = remark or other dose. The call rests on the fitted dose curve; in most records, active means well fitted curve in the direction sought with a large enough effect; inconclusive means small, poorly fitted or top-dose-only effect, or another doubt; inactive means no such curve, though single readings can be large; an effect the other way counts as inactive or inconclusive.

SMILES	TDP1 cell noCPT	KB-V1 cytotox	HT1080 IDH1KD tx	KB-3-1 tox	TDP1 cell CPT	HT1080-NT tox
CCOc1ccc(CCN2C(=O)C(=O)N([C@@H](Cc3ccccc3)CN3CCC[C@@H]3CN3C(=O)C(=O)NC[C@@H]3Cc3ccc(O)cc3)C[C@@H]2Cc2ccccc2)cc1	-	-	-	-	-	-
CN(C)c1cccc(-c2nc(N3CCC(C(N)=O)CC3)ncc2F)c1	.	-	.	-	.	.
COc1ccc(-c2nc(-c3ccccc3)c(-c3ccc(F)cc3)[nH]2)c(OC)c1C	?	-	.	-	21µM	.
CC(C)[C@H](NC(=O)N1CCn2c1nc1ccccc12)C(=O)N1CCCCC1	-	-	-	-	-	-
Cc1ccc(CNC(=O)Cn2ccn(-c3ccc(F)c(F)c3)c(=O)c2=O)cc1	-	.	.	.	-	.
COc1ccc(C2c3ccc4ccccc4c3Oc3ncn(CCCN(C)C)c(=N)c32)cc1 (stereo not drawn)	4.6µM	?	?	?	12µM	18µM
CCN(CC)CCNC(=O)C(=O)Nc1ccc2c(c1)N(S(=O)(=O)c1cccs1)CCC2	16µM	-	?	-	15µM	?
CNC(=S)NN=C(C)c1ccc(OC)cc1O	0.0116µM	?	-	?	0.0164µM	-
CCn1c(SCC(=O)N2CCC(C)CC2)nc2c(c1=O)SCC2	?	-	-	-	?	-
COCCNC(=O)/C(C#N)=C/c1ccc(OCC(=O)NC2CCCCC2)cc1	-	-	-	-	-	-
COc1ccccc1-n1c(-c2ccccc2)c[n+]2c1CCc1ccccc1-2	0.013µM	-	13µM	3.3µM	0.33µM	15µM
Cc1ccc(C(O)c2ncc(-c3cccc4ccccc34)[nH]2)cc1F (stereo not drawn)	?	-	?	-	?	-
CCOc1ccc(NC(=S)Nc2ccc(OCC)cc2)cc1	-	-	-	-	-	-
COC(=O)CNC(=O)COc1ccccc1	-	-	-	-	-	-
CC1(C)CC(=O)C=C(NCc2ccc(Cl)c(Cl)c2)C1	-	?	-	-	?	-
CC(C)N(Cc1nccn1C)C(=O)c1ccc2oc(Cc3ccccc3)nc2c1	?	-	-	-	20.6µM	-
Cc1ccc(S(=O)(=O)n2c(C)nc3ccccc32)cc1	-	-	-	-	-	-
C=CCN(c1ccccc1Cl)S(=O)(=O)c1cccc(C(=O)NCCc2ccc(OC)cc2)c1	20.6µM	2.31µM	-	23.1µM	?	-
CCOC(=O)C(=CNc1ccc2c(c1)CCN2C(C)=O)C(=O)OCC	7.3µM	-	-	-	21µM	-
Cc1cccc(NC(=O)CC2C(=O)NCCN2C(=O)Nc2ccc(Cl)cc2)c1 (stereo not drawn)	-	-	?	-	?	?
Cc1noc(C)c1COc1ccc(C(=O)N2CCN(S(=O)(=O)c3ccc(Cl)cc3)CC2)cc1	-	-	-	-	-	-
COc1ccc(C(=O)NCC(c2ccc(Cl)cc2)N2CCCCC2)cc1 (stereo not drawn)	12µM	-	.	-	15µM	.
Cc1ccc(S(=O)(=O)N2CCC(=O)N(C(COCc3ccc(C(F)(F)F)cc3)C(C)C)CC2)cc1 (stereo not drawn)	11.6µM	?	-	?	16.4µM	-
COc1ccc(N2CCN(c3cc(C(=O)Nc4cc(OC)c(OC)c(OC)c4)ncn3)CC2)cc1OC	18µM	?	?	?	15µM	?
CCOc1ccc(NC(=O)CSc2nc(-c3ccccc3)c3cc(OCC)ccc3n2)cc1	?	.	.	.	15µM	.
SMILES	TDP1 cell noCPT	KB-V1 cytotox	HT1080 IDH1KD tx	KB-3-1 tox	TDP1 cell CPT	HT1080-NT tox
COc1ccc(NC(=O)c2oc3c(c2C)-c2nn(Cc4ccccc4Cl)cc2CC3)cc1OC	20.6µM	.	.	.	20.6µM	.
COc1ccc(C(=O)O)cc1NC(=S)NC(=O)C(c1ccccc1)c1ccccc1	-	.	-	.	-	-
Oc1ccc(C[C@H]2CNC(=S)N2CC2CCCN2C[C@H](Cc2ccccc2)N2C[C@H](Cc3ccc(O)cc3)N(CCc3ccccc3)C2=S)cc1 (stereo partly drawn)	23.1µM	?	?	?	23.1µM	-
COc1ccc(NC(=O)CSc2nc(-c3ccccc3)[nH]c2-c2ccccc2)cc1OC	8.2µM	?	.	?	15µM	.
Cc1cc(C)c(S(=O)(=O)Nc2cccc(-c3cn4ccccc4n3)c2)c(C)c1	29.1µM	.	.	.	18.4µM	.
CC#CC(=O)N1CCC(C(=O)Nc2ccc(Oc3ccccc3)nc2)CC1	?	-	-	-	?	-
CC(C)=CCN1CCN(Cc2cn(C(C)C)c3ccccc23)CC1CCO (stereo not drawn)	23µM	-	-	-	18µM	-
COc1nc(OC/C(N)=N/O)nc(N2CCOCC2)n1	-	-	-	-	-	-
CS(=O)(=O)N1CCN(c2nc(-c3cccs3)nc3ccccc23)CC1	11.2µM	.	-	.	15.8µM	-
Cc1cc(CNC(=O)c2ccc(C)c([N+](=O)[O-])c2)c2ccccc2n1	9.2µM	?	-	-	13µM	-
Cc1cc(-c2cccnc2)c(C#N)c(SCC#N)n1	-	-	-	-	-	-
COc1ccc(OC)c(C2=NS(=O)(=O)N(C)C(C(=O)Nc3cccc(C(C)=O)c3)=C2)c1	?	-	-	-	21µM	-
CC(C)(C)N=C1NN=C(c2cc3ccccc3o2)CS1	23.1µM	?	-	-	?	-
CCOC(=O)C1(C)CCN1C(=O)c1ccccc1OC(F)(F)F (stereo not drawn)	-	-	-	-	-	-
CC(=O)c1ccc(OCCNS(=O)(=O)c2ccc(-n3cnnn3)cc2)cc1	-	?	-	-	?	-
COc1ccccc1NC(=O)N1CCOc2ccccc21	-	-	.	-	-	.
CCOC(=O)c1sc2nc(C)nc(NCc3ccc(F)cc3)c2c1C	26µM	-	21µM	-	26µM	18µM

Assay outcomes deposited in PubChem by National Center for Advancing Translational Sciences (NCATS).
